AmpC inh detg: inhibitors of E. coli AmpC beta-lactamase with detergent. 0.041% of 370,000 active. P00811. Potency, µM (series often up to 114 µM), usual class: inhibitors. AmpC hydrolysis of nitrocefin, absorbance 480 nm, 0.01% Triton; also: nearly all actives have a fitted effect of over 25% in size
Target sequence (P00811 whole entry, looked up): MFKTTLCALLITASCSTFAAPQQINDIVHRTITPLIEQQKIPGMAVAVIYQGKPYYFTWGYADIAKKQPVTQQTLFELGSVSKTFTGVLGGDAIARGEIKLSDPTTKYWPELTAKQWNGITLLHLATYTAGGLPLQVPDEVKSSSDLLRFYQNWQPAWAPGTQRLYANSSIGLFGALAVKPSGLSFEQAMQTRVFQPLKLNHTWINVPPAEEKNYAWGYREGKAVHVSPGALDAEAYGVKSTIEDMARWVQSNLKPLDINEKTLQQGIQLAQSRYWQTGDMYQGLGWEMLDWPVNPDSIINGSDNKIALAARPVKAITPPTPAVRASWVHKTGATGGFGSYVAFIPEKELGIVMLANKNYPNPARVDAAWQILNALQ
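20 mM phosphate pH 7.0 + 0.01% (detergent screen) or 0.0001% Triton X-100; 5.3 nM AmpC reagent; cpd preinc 15 min RT; nitrocefin (800 uM stock) to start; A480 q20 s × 4 min; Activity was normalised to no-enzyme and no-compound control wells.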
RE007 growth inh: less growth of the S. pombe RE007 Vpr strain | Potency, µM (highest dose often 92.2 µM), usual class: inhibitors | 0.21% of 360,000 active | S. pombe RE007 Vpr strain, BacTiter-Glo ATP luminescence, 24 h; active = well fitted falling curve with a large enough effect; inconclusive = small, poorly fitted or top-dose-only effect; inactive = no such curve, though single readings can be large or run the other way; also: nearly all actives have a fitted effect of over 50% in size
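Fission yeast RE007 carrying one integrated HIV-1 vpr copy, seeded at OD 0.01 in PMG+AL medium with 23 nL pinned compound. Grown 24 h at 30 degrees; viability read by BacTiter-Glo luminescence after 5 min.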
AMA1 RON2 block: disrupts binding of P. falciparum AMA1 to RON2; AlphaScreen AMA1-biotinylated RON2 peptide binding; Potency, µM (doses to about 58.2 µM), most hits filed as inhibitors; 0.2% of 360,000 active; also: nearly all actives have a fitted effect of over 45% in size
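AMA1 (3D7) with his tag at 25 nM final met compounds first, then biotinylated RON2 peptide at 25 nM; detection used donor plus acceptor beads, 10 µg/mL apiece, read by AlphaScreen after 30 min at room temperature.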
AmpC inh no detg: inhibitors of E. coli AmpC beta-lactamase without detergent; P00811; AmpC nitrocefin hydrolysis, absorbance 480 nm, 0.0001% Triton; Potency, µM (doses to about 57.1 µM), usual class: inhibitors; 0.52% of 330,000 active; AID 485341; also: nearly all actives have a fitted effect of over 20% in size
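20 mM phosphate pH 7.0 + 0.01% (detergent screen) or 0.0001% Triton X-100; 5.3 nM AmpC reagent; cpd preinc 15 min RT; nitrocefin (800 uM stock) to start; A480 q20 s × 4 min; Activity was normalised to no-enzyme and no-compound control wells.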
Sm TGR inh: S. mansoni TGR enzyme inhibition; purified TGR, DTNB reduction, TNB absorbance 405 nm; Potency, µM (highest dose often 114 µM), most hits filed as inhibitors; 3% of 360,000 active; AID 485364; also: nearly all actives have a fitted effect of over 60% in size
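First, TGR (20 nM dispensed) and NADPH were mixed with compound. Second, a 15 min room-temperature incubation followed. Third, further NADPH and then DTNB were added to start the reaction. Finally, TNB absorbance was monitored kinetically.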
Hits are given with their value; – = inactive; ? = inconclusive; · = no result shown. Shown are actives, neighbours in structure and some others; about 3.2% of the full set was active somewhere. Unless noted, calls follow the shape of the dose curve; as a rule, active = well fitted curve in the direction sought with a large enough effect; inconclusive = small, poorly fitted or top-dose-only effect, or another doubt; inactive = no such curve, though single readings can be large; an effect the other way counts as inactive or inconclusive.

SMILES	AmpC inh detg	RE007 growth inh	AMA1 RON2 block	AmpC inh no detg	Sm TGR inh
O=C(Nc1ccc2oc(-c3cccnc3)nc2c1)c1ccc(Br)o1	–	–	–	–	28µM
CCC1CN(C(=O)Nc2cc(C)cc(C)c2)c2ccccc2O1 (stereo unspecified)	–	·	·	·	–
CN1CCN(C2=C(Cl)C(=O)c3ccccc3C2=O)CC1	·	?	–	·	·
Cc1ccc(CN2CCN(/N=C/c3ccc(C)s3)CC2)cc1	?	–	25µM	–	–
COCc1ccc(C(=O)N2CCCC(C(=O)c3ccc(Cl)cc3C)C2)o1 (stereo unspecified)	–	–	–	–	32µM
CCOc1ccc(-n2c(SCc3ccc(C(=O)OC)o3)nc3c([nH]c4ccccc43)c2=O)cc1	–	·	·	·	–
CCn1c(O)c(N=NC(=O)CNC(=O)/C=C/c2ccco2)c2ccccc21	–	–	–	–	35µM
O=C(/C=C/c1ccccc1Cl)c1ccccc(=O)c1O	–	–	–	?	4.5µM
Fc1ccc(F)c(C2=NNC(=Nc3ccccc3F)SC2)c1	–	–	–	–	–
CCN(CC(=O)Nc1ccc(NC(C)=O)cc1)Cc1c(O)ccc2cc(Br)ccc12	–	–	–	–	0.79µM
COc1cc(OC)c(C2CC(=O)N3CN(c4ccc(C)cc4)CSC3=C2C#N)cc1OC (stereo unspecified)	?	–	–	–	8.9µM
COc1ccc(N(C)C(=S)Nc2ccc3nc(C)c(C)nc3c2)cc1	–	–	–	–	56µM
Cc1cc(SCC(=O)NC(=O)NCc2ccco2)nc2ccccc12	–	–	–	–	40µM
CCOc1ccc(Nc2nc(N)nc(CN3CCN(c4ccccc4F)CC3)n2)cc1	–	–	?	–	–
Cc1ccc(CN2CCSc3ccc(C(=O)Nc4ccc(C)cc4)cc32)cc1	–	·	·	·	–
Oc1ccccc1NCC(O)Cn1ccc2ccccc21 (stereo unspecified)	?	–	?	–	?
C=CCNc1oc(COc2ccc(C)cc2)nc1C#N	–	–	–	–	–
CCOc1ccc(NC(=O)c2cc3c(n(-c4ccc(OC)cc4)c2=O)CC(C)(C)CC3=O)cc1	–	·	·	·	–
Cc1cccc(N2C(=O)N(Cc3ccc(C(C)(C)C)cc3)c3ccccc3S2(=O)=O)c1	–	·	·	·	–
COc1ccc(NC(=O)Cc2ccc(NC(=O)N3CCCCc4ccccc43)cc2)c(OC)c1	–	·	·	·	–
Cc1ccc(C)c(NC(=O)c2cc(S(=O)(=O)N3CCCc4ccccc43)ccc2F)c1	–	·	·	·	–
COc1cc(OC)cc(C(=O)Nc2ccc(NC(=O)c3ccco3)c(C)c2)c1	–	–	–	–	40µM
CCOC(=O)CSc1nnc(C)c(=O)[nH]1	–	–	–	–	–
C#Cc1ccc([C@@H]2C=C(C(=O)O)O[C@H](OCc3ccc(CO)cc3)C2)cc1	–	–	–	–	35µM
O=C(Nc1nc2ccc(F)cc2s1)c1nc(S(=O)(=O)Cc2ccccc2F)ncc1Cl	–	·	·	·	?
SMILES	AmpC inh detg	RE007 growth inh	AMA1 RON2 block	AmpC inh no detg	Sm TGR inh
O=C(NCCn1cc(SCc2ccccc2Cl)c2ccccc21)c1cccs1	–	·	·	·	–
CCN(CC)S(=O)(=O)c1cc(NC(=O)COC(=O)c2ccc(NC(=O)CC#N)cc2)ccc1C	–	–	–	7.9µM	–
Cc1c(N=Nc2c(O)n(C)c(=O)n(C)c2=O)c(=O)n(-c2ccccc2)n1C	?	–	–	–	–
Cc1cc(C)c(S(=O)(=O)Nc2ccc(-c3ccc(N4CCCCC4)nn3)cc2)c(C)c1	–	·	·	·	–
COc1ccccc1-c1c(C)nn2c(N)c(-c3ccccc3)cnc12	–	–	–	–	–
CC(C)C(OC(=O)c1cccs1)C(=O)NCc1ccco1 (stereo unspecified)	–	–	–	–	35.5µM
CC(C)N(CCC(=O)c1ccc2ccccc2c1)Cc1ccccc1	?	4µM	–	–	0.13µM
O=C(NCC(=O)N(Cc1ccco1)C(C(=O)NC1CCCC1)c1ccncc1)c1cccs1 (stereo unspecified)	–	–	–	–	35.5µM
NC1(C#Cc2ccc3oc(=O)c(-n4cc(C5(O)CCCCC5)nn4)cc3c2)CCCCC1	·	–	–	–	·
CC(C)c1cc(=O)oc2c3c4c(cc12)CCCN4CCC3	–	–	–	–	45µM
O=S(=O)(c1ccccc1)c1nc(-c2ccco2)oc1NCc1ccccc1	?	–	–	–	35µM
COc1ccccc1NC(=O)CCn1nc(-c2ccccc2OC)c2c(C)cc(C)nc21	–	·	·	·	–
Cc1ncc(N=Nc2ccccc2Cl)c(-c2ccccc2)n1	–	–	25µM	–	–
CCC(C)Nc1c([N+](=O)[O-])cc(C)cc1[N+](=O)[O-] (stereo unspecified)	–	–	15.8µM	–	–
Cc1ccc(CNC(=O)c2c(C)oc3nc(C)nc(N4CCOCC4)c23)cc1	–	·	·	·	–
O=C(Nc1cccc(N2C(=O)C=CC2=O)c1)c1cccs1	?	·	·	–	0.4µM
Cc1cc(NC(=O)C(C)(C)C)cc(-c2nc3ncccc3o2)c1O	–	·	·	·	–
Cc1ccc(C(=O)O)cc1-c1ccc(C=C2C(=O)c3ccccc3C2=O)o1	–	–	–	–	45µM
Cc1ccc(-c2nnc(Sc3nc4ccccc4o3)c3ccccc23)cc1	–	–	–	–	–
O=c1c(Cl)c(Cl)cnn1Cc1nnc(-c2ccc(Cl)cc2)o1	–	–	–	–	4.5µM
Cc1cccc(S(=O)(=O)NC(=O)C2(C)CCN2C(=O)Cc2cc(F)ccc2F)c1 (stereo unspecified)	·	–	40µM	·	·
Cc1ccc2cc(C3C(C#N)=C(N)Oc4c3ccc3cccnc43)c(=O)[nH]c2c1 (stereo unspecified)	–	–	–	–	11µM
Cc1ccc(C)c(N2CCN(C(=O)c3cc4c(=O)n(Cc5ccco5)ccc4nc3C)CC2)c1	–	·	·	·	40µM
Cc1[nH]n2c(=O)cc(-c3ccc(Cl)cc3)nc2c1-c1ccccc1	–	·	·	·	–
CCOC(=O)c1c(NC(=O)c2cc(OCC)c(OCC)c(OCC)c2)sc2c1CCCCC2	–	·	·	·	–
SMILES	AmpC inh detg	RE007 growth inh	AMA1 RON2 block	AmpC inh no detg	Sm TGR inh
O=C(/C=C/c1ccco1)OCc1nnc(-c2ccccc2)o1	–	–	–	–	14µM
CC(=O)c1cccc(NC2c3ccccc3C(=O)N2Cc2ccco2)c1 (stereo unspecified)	–	–	–	–	?
COc1ccc(CN(C)Cc2c(O)ccc3ccccc23)cc1	–	–	–	–	3.2µM
N/C(=N\OC(=O)c1ccccc1Cl)c1cccnc1	–	20µM	–	–	–
CN(C)c1ccc(C(=O)Nc2cccc(S(=O)(=O)N3CCCC3)c2)cc1	–	–	–	28µM	–
Cc1c(F)cccc1NC(=O)C1CCCN1S(=O)(=O)c1ccc(F)cc1 (stereo unspecified)	–	·	·	·	–

High-throughput results from PubChem BioAssay.
